From PubChem BioAssay (Tox21)
“And” between values parts separate entries of the source, which are not always exact repeats. Equal entries are not always repeated. Inconclusive results are not listed. A structure can be active in one record and inactive in another. The source made the active and inactive calls. Unless noted, the call rests on the fitted dose curve; in most records, active means well fitted curve in the direction sought with a large enough effect in the repeat runs; inconclusive means weak or mixed curves; inactive means no such curve, though single readings can be large; an effect the other way counts as inactive or inconclusive.

How the values were obtained:
[1] = qHTS assay to test for compound auto fluorescence at 535 nm (green) in HEK293 cells (AID 720680)
[2] = qHTS assay to test for compound auto fluorescence at 460 nm (blue) in HEK293 cell free culture (AID 720681); further: potency means the concentration at half of the fitted maximal effect
Outline: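 Blue fluorescence (Ex 405/Em 460 nm, triamterene-equivalent) was read immediately after pin transfer of compound or DMSO into medium (DMEM, 10% FBS) without cells.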

[3] = qHTS assay to test for compound auto fluorescence at 535 nm (green) in HEK293 cell free culture (AID 720682)
Outline: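 Using fluorescein as calibrant, autofluorescence was quantified at 485/535 nm in cell-free DMEM containing 10% FBS after pintool addition of compound or vehicle.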

[4] = qHTS assay to test for compound auto fluorescence at 590 nm (red) in HEK293 cell free culture (AID 720683)
Outline: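 Red-channel autofluorescence of compounds in culture medium (DMEM, 10% FBS), no cells, measured at 540/590 nm. Rose Bengal sodium is the reference fluorophore for equivalence.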

[5] = qHTS assay to test for compound auto fluorescence at 590 nm (red) in HepG2 cell free culture (AID 720684)
Outline: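 No cells present: MEM + 10% FBS only. Compound pinned in, red label read (540/590 nm). Activity = fluorescence equivalent to Rose Bengal sodium.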

[6] = qHTS assay to test for compound auto fluorescence at 460 nm (blue) in HepG2 cell free culture (AID 720685); further: potency means the concentration at half of the fitted maximal effect
Outline: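 Cell-free plates of MEM plus 10% FBS received 23 nL compound or DMSO vehicle; blue-channel (405/460 nm) intensity scored against triamterene as reference fluorophore.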

[7] = qHTS assay to test for compound auto fluorescence at 535 nm (green) in HepG2 cell free culture (AID 720686)
[8] = qHTS assay to test for compound auto fluorescence at 460 nm (blue) in HepG2 cells (AID 720687)
Outline: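 Blue-channel autofluorescence (Ex/Em 405/460 nm, triamterene-equivalent) was measured after 1 hr compound exposure at 37 C, 5% CO2. Cells were HepG2, plated overnight at 37 C in MEM plus 10% FBS.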

[9] = qHTS assay to identify small molecule antagonists of the glucocorticoid receptor (GR) signaling pathway - cell viability counter screen (AID 720693); further: nearly all actives have a fitted effect of over 55% in size
[10] = qHTS assay for identifying genotoxic compounds that show differential cytotoxicity against isogenic chicken DT40 cell lines with known DNA damage response pathways - wild type cell line (AID 743012); further: nearly all actives have a fitted effect of over 60% in size; further: potency means the concentration at half of the fitted maximal effect
Outline: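 Endpoint: CellTiter-Glo luminescence, 30 min RT. Cells: wild type DT40, 300/well. Exposure: compounds in DMSO, 40 h, 37 C/5% CO2, after ~0.5 h pre-incubation.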

[11] = qHTS assay for identifying genotoxic compounds that show differential cytotoxicity against isogenic chicken DT40 cell lines with known DNA damage response pathways - Rev3 mutant cell line (AID 743014); further: nearly all actives have a fitted effect of over 55% in size; further: potency means the concentration at half of the fitted maximal effect
[12] = qHTS assay for identifying genotoxic compounds that show differential cytotoxicity against isogenic chicken DT40 cell lines with known DNA damage response pathways - Rad54/Ku70 mutant cell line (AID 743015); further: nearly all actives have a fitted effect of over 60% in size; further: potency means the concentration at half of the fitted maximal effect
[13] = qHTS assay to identify small molecule antagonists of the androgen receptor (AR) signaling pathway - cell viability counter screen (AID 743033; further: nearly all actives have a fitted effect of over 45% in size; further: potency means the concentration at half of the fitted maximal effect)
[14] = molecular target: Androgen receptor (Homo sapiens) (UniProt P10275); test: qHTS assay to identify small molecule antagonists of the androgen receptor (AR) signaling pathway (AID 743035; active means well fitted inhibition curve with a large enough effect in the signal ratio in the repeat runs, not every such curve was filed as active; the % refers to the signal ratio)
Outline: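 R1881 agonist challenge of a HEK293 UAS-beta-lactamase AR reporter line in the presence of compound (16 h, 37C); signal taken as FRET fluorescence after 2 h with LiveBLAzer B/G substrate at room temperature.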

[15] = molecular target: Androgen receptor (Homo sapiens) (UniProt P10275); test: qHTS assay to identify small molecule agonists of the androgen receptor (AR) signaling pathway (AID 743036; active means well fitted activation curve with a large enough effect in the signal ratio in the repeat runs, with a control signal flat, not every such curve was filed as active; the % refers to the signal ratio)
Outline: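 In this Tox21 qHTS, 2,000 HEK293 AR-bla cells per well were incubated with compounds for 16 h at 37C and 5% CO2. Fluorescence intensity was recorded 2 h after adding LiveBLAzer B/G FRET substrate at room temperature.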

[16] = molecular target: Androgen receptor (Homo sapiens) (UniProt P10275); test: qHTS assay to identify small molecule agonists of the androgen receptor (AR) signaling pathway using the MDA cell line (AID 743040; further: nearly all actives have a fitted effect of over 20% in size)
Outline: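 Stable MMTV-luciferase reporter in MDA-kb2 cells; note the promoter carries GR as well as AR response elements. 16 h compound treatment, 37C, 0% CO2; ONE-Glo luminescence endpoint.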

[17] = qHTS assay to identify small molecule antagonists of the androgen receptor (AR) signaling pathway using the MDA cell line - cell viability counter screen (AID 743041; further: nearly all actives have a fitted effect of over 45% in size)
Outline: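 Using the breast carcinoma line MDA-kb2 AR-luc, test chemicals were co-incubated with R1881 for 16 h; CellTiter-Fluor reagent, added at 15.5 h, provided a fluorescence measure of live cells.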

[18] = molecular target: Androgen receptor (Homo sapiens) (UniProt P10275); test: qHTS assay to identify small molecule antagonists of the androgen receptor (AR) signaling pathway using the MDA cell line (AID 743042; further: nearly all actives have a fitted effect of over 55% in size)
Outline: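 Antagonist mode: compounds plus R1881 agonist added to MDA-kb2 AR-luc cells, incubated 16 h at 37C. Luciferase reporter luminescence quantified, with multiplexed CellTiter-Fluor readout for cell viability.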

[19] = molecular target: Glucocorticoid receptor (Homo sapiens) (UniProt P04150); test: qHTS assay to identify small molecule antagonists of the glucocorticoid receptor (GR) signaling pathway (AID 720692; active means well fitted inhibition curve with a large enough effect in the signal ratio in the repeat runs, not every such curve was filed as active; the % refers to the signal ratio)
Outline: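 Tox21 10K library screened in concentration-response for blockade of dexamethasone (5 nM final)-induced GRE-bla reporter activity in HeLa cells; 18 h treatment, fluorescence read.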

[20] = molecular target: Glucocorticoid receptor (Homo sapiens) (UniProt P04150); test: qHTS assay to identify small molecule agonists of the glucocorticoid receptor (GR) signaling pathway (AID 720691; active means well fitted activation curve with a large enough effect in the signal ratio in the repeat runs, not every such curve was filed as active; the % refers to the signal ratio); settings: GR-bla HeLa, beta-lactamase reporter ratio, 18 h; activation: at 62.4 µM (top of the series) unless noted
Outline: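 Measures GR pathway activation through a GRE-beta-lactamase reporter stably integrated in HeLa cells, with 18 h compound treatment at 37 C and fluorescence detection using a FRET substrate.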

Measured: Potency
Tags describe the fitted curve by direction and shape or compound fluorescence and quenching.

Sequence of Glucocorticoid receptor (Homo sapiens) (P04150 whole entry, looked up): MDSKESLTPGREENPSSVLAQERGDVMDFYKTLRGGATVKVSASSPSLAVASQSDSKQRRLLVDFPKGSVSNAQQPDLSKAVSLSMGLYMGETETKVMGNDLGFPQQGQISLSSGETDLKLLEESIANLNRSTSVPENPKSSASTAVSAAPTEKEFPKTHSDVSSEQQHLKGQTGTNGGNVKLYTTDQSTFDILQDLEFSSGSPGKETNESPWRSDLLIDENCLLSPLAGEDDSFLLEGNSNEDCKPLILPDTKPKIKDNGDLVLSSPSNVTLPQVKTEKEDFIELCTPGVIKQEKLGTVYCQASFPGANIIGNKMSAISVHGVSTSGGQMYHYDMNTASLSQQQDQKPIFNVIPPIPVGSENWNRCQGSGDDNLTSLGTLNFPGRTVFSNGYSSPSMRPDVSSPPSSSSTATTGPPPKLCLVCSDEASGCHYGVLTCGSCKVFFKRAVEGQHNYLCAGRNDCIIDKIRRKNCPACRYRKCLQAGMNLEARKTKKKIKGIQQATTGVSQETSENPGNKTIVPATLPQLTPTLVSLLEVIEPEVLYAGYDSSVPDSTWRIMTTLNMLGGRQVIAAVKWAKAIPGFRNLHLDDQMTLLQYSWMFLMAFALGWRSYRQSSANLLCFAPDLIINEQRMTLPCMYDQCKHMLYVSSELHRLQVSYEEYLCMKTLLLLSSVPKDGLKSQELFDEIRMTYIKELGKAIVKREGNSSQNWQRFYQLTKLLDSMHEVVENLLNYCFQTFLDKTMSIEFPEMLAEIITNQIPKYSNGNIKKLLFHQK
Sequence of Androgen receptor (Homo sapiens) (P10275 whole entry, looked up): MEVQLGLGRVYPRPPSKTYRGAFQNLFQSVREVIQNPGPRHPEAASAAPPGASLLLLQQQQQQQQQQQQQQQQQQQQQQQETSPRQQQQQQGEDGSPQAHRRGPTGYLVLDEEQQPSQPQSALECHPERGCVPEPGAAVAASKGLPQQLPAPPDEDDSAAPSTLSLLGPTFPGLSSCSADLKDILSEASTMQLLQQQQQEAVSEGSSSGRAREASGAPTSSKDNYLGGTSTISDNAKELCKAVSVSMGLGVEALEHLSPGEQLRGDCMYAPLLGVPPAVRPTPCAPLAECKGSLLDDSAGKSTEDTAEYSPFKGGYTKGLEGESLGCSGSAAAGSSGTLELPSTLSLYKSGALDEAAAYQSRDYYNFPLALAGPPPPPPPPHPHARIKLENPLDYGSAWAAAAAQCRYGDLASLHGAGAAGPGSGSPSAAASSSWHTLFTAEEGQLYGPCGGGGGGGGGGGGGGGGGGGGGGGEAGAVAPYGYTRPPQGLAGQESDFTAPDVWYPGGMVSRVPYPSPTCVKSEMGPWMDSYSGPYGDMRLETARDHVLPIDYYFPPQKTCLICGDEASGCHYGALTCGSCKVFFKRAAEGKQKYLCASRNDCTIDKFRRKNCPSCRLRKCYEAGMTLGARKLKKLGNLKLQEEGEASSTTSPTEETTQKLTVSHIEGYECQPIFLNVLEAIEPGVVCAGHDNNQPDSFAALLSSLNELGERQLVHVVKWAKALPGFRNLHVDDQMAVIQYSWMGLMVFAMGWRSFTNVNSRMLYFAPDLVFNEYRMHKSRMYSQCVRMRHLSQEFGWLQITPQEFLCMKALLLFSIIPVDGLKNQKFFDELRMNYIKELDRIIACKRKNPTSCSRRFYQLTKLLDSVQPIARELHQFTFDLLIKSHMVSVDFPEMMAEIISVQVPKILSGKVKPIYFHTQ

CCCCC(CC)COC(=O)/C=C\C(=O)OCC(CC)CCCC (stereo not given)
not listed: [19] | [20]
inactive: all other assays above

O=C(Cl)c1c(Cl)c(Cl)c(C(=O)Cl)c(Cl)c1Cl
not listed: [14] | [15] | [16] | [18] | [19] | [20]
inactive: all other assays above

COCC(=O)O
not listed: [9] | [14] | [15] | [16] | [18] | [20]
inactive: all other assays above

CN(CCOc1ccc(CC2SC(=O)NC2=O)cc1)c1ccccn1 (stereo not given)
inactive and 60.8 µM (active): [10] | [11]
active: [12] 27.1 µM
not listed: [14] | [15] | [16] | [18] | [19] | [20]
inactive: all other assays above

OCCOCCOCCOCCO
not listed: [14] | [15] | [16] | [18] | [19] | [20]
inactive: all other assays above

CCC(C)C=O (stereo not given)
not listed: [9] | [14] | [15] | [16] | [18] | [19] | [20]
inactive: all other assays above

C[C@@H]1O[C@@H](OC[C@H]2O[C@@H](Oc3c(-c4ccc(O)c(O)c4)oc4cc(O)cc(O)c4c3=O)[C@H](O)[C@@H](O)[C@@H]2O)[C@H](O)[C@H](O)[C@H]1O
not listed: [17] | [19] | [20]
inactive: all other assays above

CC1COc2ccccc2N1C(=O)C(Cl)Cl (stereo not given)
active: [11] 30.6 µM and 24.3 µM | [12] 61 µM and 38.5 µM
inactive: [1] | [2] | [3] | [4] | [5] | [6] | [7] | [8] | [13]

NC(=O)/N=N/C(N)=O
inactive: [1] | [2] | [3] | [5] | [6] | [7] | [8] | [10] | [11] | [12] | [13]

O=C(c1cc(O)c(O)c(O)c1)c1ccc(O)c(O)c1O
inactive: [1] | [2] | [3] | [5] | [6] | [7] | [8] | [9] | [13]
active: [10] 48.4 µM and 13.7 µM | [11] 30.5 µM and 13.7 µM | [12] 30.5 µM and 13.7 µM

CC1=C(/C=C/C(C)=C/C=C/C(C)=C/CO)C(C)(C)CCC1
inactive: [1] | [2] | [3] | [5] | [6] | [7] | [8] | [13] | [17]
active: [10] 28.8 µM | [11] 55.1 µM and 36.2 µM | [12] 43.8 µM and 25.7 µM

CCCCC(CC)C(=O)OCCOCCOCCOC(=O)C(CC)CCCC (stereo not given)
active: [10] 21.7 µM
inactive and 19.3 µM (active): [11]
not listed: [4] | [9] | [20]
inactive: all other assays above

Cc1cc(=O)[nH]c(C(C)C)n1
not listed: [4] | [19]
inactive: all other assays above

c1ccc2ccccc2c1
not listed: [4] | [14] | [15] | [16] | [18] | [19] | [20]
inactive: all other assays above

O=[N+]([O-])C(CO)(CO)CO
inactive: [1] | [2] | [3] | [5] | [6] | [7] | [8] | [9] | [11] | [13]
inactive and 68.6 µM (active): [10] | [12]

Cc1ccc(C)c(C)c1
not listed: [4] | [9] | [19]
inactive: all other assays above

Cc1cc(O)cc(C)c1Cl
not listed: [4] | [9] | [14] | [15] | [16] | [18] | [20]
inactive: all other assays above

CC1CC(OC(=O)c2ccccc2O)CC(C)(C)C1 (stereo not given)
not listed: [4] | [14] | [15] | [16] | [18]
inactive: all other assays above

O=C(Oc1ccccc1)c1ccc(O)cc1
not listed: [4] | [14] | [15] | [16] | [18] | [19]
inactive: all other assays above

S=c1nc[nH]c2nc[nH]c12
active: [10] 23.7 µM | [11] 53.1 µM | [13] 5.36 µM
not listed: [4] | [14] | [15] | [16] | [18] | [19] | [20]
inactive: all other assays above

Nc1nc2ncc(CNc3ccc(C(=O)N[C@@H](CCC(=O)O)C(=O)O)cc3)nc2c(=O)[nH]1
active: [2] 35.5 µM | [6] 35.5 µM [fluorescent]
not listed: [4] | [8] | [9] | [19]
inactive: all other assays above

CCCCOCCOCCOC(=O)CCCCC(=O)OCCOCCOCCCC
not listed: [4] | [9] | [14] | [15] | [16] | [17] | [18] | [20]
inactive: all other assays above
